# Autofluor counter: compound fluorescence in toxin protease inhibitor counterscreen; compound autofluorescence counterscreen, microsphere flow cytometry; hits give high values; fluorescence intensity (concentration not given with the values); actives 3.1% (n = 360,000); AID 624483; in the data active = fluorescence intensity above about 16000; inconclusive = no clear call, values can overlap the other calls
# MazF activator: activators of E. coli MazEF toxin-antitoxin RNase, primary screen, biochemical, fluorescence, uHTS | FAM/BHQ RNA-DNA oligo cleavage fluorescence, 5 h | activation, % at 20 µM | actives 0.32% (n = 350,000) | AID 504720, 2011; in the data active = activation above about 50%
# Target sequence (P0AE70 whole entry, looked up): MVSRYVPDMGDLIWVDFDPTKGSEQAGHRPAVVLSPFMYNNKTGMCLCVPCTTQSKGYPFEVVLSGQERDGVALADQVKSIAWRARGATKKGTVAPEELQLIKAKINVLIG
# BoNT-A LC inh2: BoNT/A light chain protease inhibitors, primary screen, biochemical, flow cytometry, MLPCN library; Botulinum neurotoxin type A light chain protease (Clostridium botulinum A str. ATCC 3502); actives 0.17% (n = 360,000); multiplex microsphere protease substrate cleavage; inhibition, % at 10 µM; also: plate controls were buffer without enzyme for full effect and enzyme alone for no effect
# Anthrax LF inh2: Bacillus anthracis LF protease inhibitors, primary screen, biochemical, multiplex microsphere, MLPCN library; Lethal factor (Bacillus anthracis), P15917; multiplex microsphere protease cleavage assay; inhibition, % at 10 µM; actives 0.12% (n = 360,000); also: plate controls were buffer without enzyme for full effect and enzyme alone for no effect
# BH1578 lux ind: inducers of Vibrio cholerae quorum light production without autoinducers, primary screen, BH1578 luxS cqsA deficient, single point. V. cholerae BH1578 lux reporter, luminescence, 6 h. activation, % at 18.7 µM. actives 0.16% (n = 350,000). AID 588436, 2011; in the data active = activation mostly above about 9.7%, no sharp cut-off; inconclusive = no clear call, values can overlap the other calls; inactive = mostly below about 3.7%
# BoNT F protease: BoNT/F light chain protease inhibitors, primary screen, biochemical, flow cytometry, MLPCN library. Botulinum neurotoxin type F light chain protease (Clostridium botulinum). Multiplex microsphere protease cleavage assay. inhibition, % at 10 µM. actives 0.22% (n = 360,000); in the data active = inhibition above about 35%, passing the limit was not always enough; inconclusive = no clear call, values can overlap the other calls; also: plate controls were buffer without enzyme for full effect and enzyme alone for no effect
# Starred values were filed as active, the others as inactive; i = inactive; ? = inconclusive; nt = no result given. Compounds with a hit are over-represented: about 3.9% of the library has one in this group of screens. Rule as the data show it, unless noted: active = inhibition above about 30%; inconclusive = no clear call, values can overlap the other calls; inactive = below that.
SMILES,Autofluor counter,MazF activator,BoNT-A LC inh2,Anthrax LF inh2,BH1578 lux ind,BoNT F protease
O=C(Nc1cccc(C(F)(F)F)c1)c1ccc(Cn2cc(Br)cn2)o1,17799*,3.0,4.7,-11.3,i,5.3
CC(=O)Nc1ccc(OCC(O)CN2CCN(c3ccc(F)cc3)CC2)cc1 (stereo not given),3335,3.1,1.6,-0.2,i,?
COc1cc(OC)cc(-c2noc(-c3csc([C@@H]4C[C@H](O)[C@@H](CO)O4)n3)n2)c1,3473,nt,0.4,-8.1,-0.4,1.5
CCOC(=O)c1cc(-c2ccc(N)cc2)sc1N,18171*,20.2,10.2,-3.2,i,2.0
CC(C)n1c(=O)c2ccccc2n1S(C)(=O)=O,5989,nt,1.2,3.7,nt,9.3
Cc1cccc(C(=O)Oc2coc(CSc3nnc(NC(=O)C4CC4)s3)cc2=O)c1,2570,1.6,54.8*,0.7,i,-2.7
COc1ccc(Cn2ccnc2SCC(=O)Nc2nnc(C)s2)cc1,6038,-1.8,-1.4,-0.4,i,-9.0
Cc1cc(C)c(C#N)c(SCC(=O)c2cccs2)n1,22840*,108.7*,?,4.4,-1.4,-1.3
O=C(Nc1ccc2c(c1)OCCO2)C1CCN(S(=O)(=O)c2cccs2)CC1,23275*,-0.6,?,2.1,i,-2.7
O=C(c1ccccc1)N1N=C(C(F)(F)F)CC1(O)c1ccc(F)cc1 (stereo not given),3913,-8.7,-1.2,-2.5,i,-0.6
COc1ccc(CC(=O)NC(C)c2nnc(SCC(=O)c3ccc(Br)cc3)n2C)cc1 (stereo not given),9763,-26.0,1.1,-4.9,-2.2,3.9
Cn1c(SCC(=O)Nc2ccc(NC(=O)c3ccccc3F)cc2)nnc1-c1ccncc1,3631,-1.7,0.6,-4.2,-2.2,5.0
CCOc1ccccc1Nc1nnc(C)c(=O)[nH]1,7155,-14.8,-1.5,0.8,i,-6.0
N#Cc1cccc(NC(=O)CSc2cccc[n+]2[O-])c1,3891,1.4,0.4,-1.0,i,0.0
COc1ccc2c(c1)CCO[C@]21O[C@H](CCO)C[C@H](O)[C@H]1O,3006,1.2,-0.3,-6.6,i,-2.5
CCCn1cnnc1CNC(=O)C1CCC(=O)N(CCCc2ccccc2)C1 (stereo not given),5441,0.7,2.8,-0.3,-0.2,3.5
CC1CC(C)CN(C(=O)c2cc3cc(Br)cc(Br)c3o2)C1 (stereo not given),5478,5.5,-0.4,-5.4,0.4,-6.9
COc1ccc(-c2[nH]n(-c3ccc([N+](=O)[O-])cc3)c(=O)c2C=NCc2ccc(F)cc2)cc1,2509,80.7*,1.3,1.5,-0.4,-2.6
CCC(=NCCc1c[nH]c2ccccc12)c1c(O)n(C)c(=O)n(C)c1=O,22284*,2.0,-0.1,-0.3,-0.2,2.5
N#Cc1c(N)nc2c(c1-c1cccnc1)CCCCC2,21866*,2.8,?,-6.4,i,-0.7
Cc1occc1-c1nnc(SCC(=O)N(C)C)o1,19878*,-1.1,-0.5,3.6,2.4,-0.2
COc1ccc(CN2CCN(C(=O)c3ccco3)CC2)c(OC)c1OC,nt,3.9,nt,nt,i,nt
CC1C(=O)N2CCCc3cc(NC(=O)CC(C)(C)C)cc1c32 (stereo not given),5488,7.3,1.1,0.9,0.5,-0.7
O=C1CCC(C(=O)OCc2c(Cl)cccc2Cl)N1 (stereo not given),20438*,4.8,0.5,-1.2,-0.2,1.4
COc1ccccc1NC(=O)CN1CCN(c2ccccn2)CC1,20530*,-3.9,-1.3,-2.0,-0.2,-1.2
SMILES,Autofluor counter,MazF activator,BoNT-A LC inh2,Anthrax LF inh2,BH1578 lux ind,BoNT F protease
Cc1ccc(CC(C)(O)CC(C)(O)Cc2ccc(C)cc2)cc1 (stereo not given),3100,1.2,-0.9,-0.1,-0.7,-17.0
CCC(=O)Nc1nc2ccc([N+](=O)[O-])cc2s1,nt,-0.1,nt,nt,-0.4,nt
CN(CC(=O)Nc1cccc(F)c1)C(=O)c1cccnc1Sc1ccc(Cl)cc1,5590,-1.6,1.5,-3.3,-2.6,-9.7
CC(=O)NCCn1c(SCC(=O)c2ccc(Cl)cc2)nc2ccccc2c1=O,21199*,-32.4,?,0.5,i,-6.2
Cc1cccc(NC(=O)CC2Nc3cccc4cccc(c34)NC2=O)c1 (stereo not given),17191*,0.4,?,-3.6,i,-7.0
CC1=C(C#N)C(NC(=O)c2ccc(C)cc2)(C(F)(F)F)C(=O)N1 (stereo not given),19042*,3.7,5.7,-0.5,i,5.2
CCOC(=O)c1[nH]c2ccc(OC)cc2c1NC(=O)c1nonc1C,4476,9.3,-0.2,-7.7,-0.6,-4.7
Cc1cc(C=C2C(=O)CCCC2=O)c(C)n1-c1ccccc1,3543,-2.6,2.0,-1.5,-0.3,-3.9
Cc1nn(-c2ccccc2)c(C)c1/C=N/NC(=O)c1ccccc1O,3079,6.2,6.4,-1.0,i,88.4*
COc1cc(Cl)cc(C2NC(=O)NC(C)=C2C(C)=O)c1OCC(=O)O (stereo not given),16937*,5.4,-3.1,-4.1,-4.2,-4.4
CCS(=O)(=O)c1ccc(O)c(NC(=O)CC2(CC(=O)O)CCCC2)c1,3851,3.6,3.6,10.8,i,?
Nc1ncnc(Nc2cccc(C(F)(F)F)c2)n1,17187*,2.1,?,1.4,-0.2,-3.3
O=C(c1cccc(S(=O)(=O)N2CCOCC2)c1)N1CCCCCC1,23147*,-4.0,-1.5,1.7,i,-2.1
Cc1snc(S(=O)(=O)Cc2c(Cl)cccc2Cl)c1C#N,25224*,1.3,-2.6,-1.3,i,-7.1
CN(C)C(=O)c1ccc(NC(=O)c2cc(-n3cnnc3)ccc2Cl)cc1,2108,1.3,-0.2,-0.7,1.2,0.1
Cc1ccc(-n2ncc3c(=O)n(CC#N)cnc32)cc1,20625*,-2.3,-0.3,-0.7,-0.2,-1.9
CC(C)(C)NC(=O)COc1ccc(-c2ccccc2)cc1,17169*,-5.8,-2.7,-4.8,i,-6.0
c1ccc(C(c2ccccc2)N2CCN(Cc3nnnn3C3CCCC3)CC2)cc1,2789,8.0,0.4,0.4,-0.4,-10.8
CCOC(=O)Cc1csc(NC(=O)CSc2nc3sc(C(=O)O)c(C)c3c(=O)[nH]2)n1,22793*,0.7,?,1.0,i,-3.0
CC(C)(C)c1ccccc1OCC(=O)NCCC(=O)O,24308*,6.4,-2.6,-1.3,-12.5,-3.9
